# The panel holds about 79,000 compounds, 15% with a hit somewhere; the sample as a whole holds those more often. Values without a mark were called inactive. Calls of active or inactive are those of the source. No stated cut-off is given here; in the data, active means growth inhibition above about 70%; inactive means the rest.
# Legend:
# [1] = NCI Yeast Anticancer Drug Screen. Data for the rad50 strain (AID 155);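 further: 0% = growth of vehicle-only cultures of the same strain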; conditions: S. cerevisiae rad50 strain growth inhibition; at 50.0 µM; stronger effect = higher value
# Method in brief: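 Readout: growth inhibition relative to vehicle-treated cultures. Compound exposure was carried out in a genetically defined yeast strain deficient in DNA damage repair.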
# [2] = NCI Yeast Anticancer Drug Screen. Data for the mec2-1 strain (AID 157); conditions: S. cerevisiae mec2-1 strain, at 50.0 µM, stronger effect = higher value
# Method in brief: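 Readout is yeast growth inhibition, normalised to vehicle-treated controls, in the mec2-1 strain exposed to compound.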
# [3] = NCI Yeast Anticancer Drug Screen. Data for the sgs1 mgt1 strain (AID 161);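 further: 0% = growth of cultures given vehicle only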; conditions: S. cerevisiae sgs1 mgt1 strain, at 50.0 µM, stronger effect = higher value
# Method in brief: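 Percent growth inhibition was derived by comparing compound-exposed mutant yeast with vehicle-exposed cultures. The strain carries alterations in DNA damage repair.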
# [4] = NCI Yeast Anticancer Drug Screen. Data for the cln2 rad14 strain (AID 165);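 further: 0% = growth equal to vehicle treated cultures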; conditions: S. cerevisiae cln2 rad14 strain, at 50.0 µM, stronger effect = higher value
# Method in brief: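 Relative to vehicle controls, growth inhibition of compound-treated cln2 rad14 yeast was recorded.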
# [5] = NCI Yeast Anticancer Drug Screen. Data for the bub3 strain (AID 167); conditions: S. cerevisiae bub3 mutant strain, at 50.0 µM, stronger effect = higher value
# Method in brief: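 Readout: yeast growth inhibition, expressed relative to vehicle-only wells. The test organism is a mutant strain from a panel with lesions in DNA repair or checkpoint genes.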
# [6] = NCI Yeast Anticancer Drug Screen. Data for the mlh1 rad18 strain (AID 175); conditions: S. cerevisiae mlh1 rad18 strain growth inhibition; at 50.0 µM; stronger effect = higher value
# Method in brief: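 Test agents were incubated with a yeast strain of defined genotype (DNA damage repair defect). Inhibition of growth was derived by comparison with vehicle-exposed cultures.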
SMILES,growth inhibition [1],growth inhibition [2],growth inhibition [3],growth inhibition [4] [%],growth inhibition [5],growth inhibition [6]
O=C(O)C(O)c1ccc(Cl)cc1 (stereo not given),17.7%,-0.65%,-14.8%,-15.1,16.1%,11.2%
CC(=O)C(Sc1ccccc1[N+](=O)[O-])C(C)=O.[Co],33.2%,9.5%,4.75%,-1.3,6.45%,15.8%
CC(C)CC1N=C(NN=C(CCl)CCl)SP1(=O)NCCCCCCNP1(=O)SC(NN=C(CCl)CCl)=NC1CC(C)C (stereo not given),2.95%,12.1%,11.4%,-11.7,15.9%,13.8%
c1ccc2c(c1)c1ccccc1c1n[se]nc21,-4.7%,-1.5%,2.75%,-6.25,7.55%,11.9%
CCCCC[As](=O)(O)O,12.2%,-6.4%,1.2%,-5.6,4.3%,7.95%
Fc1ccc(N=C=S)cc1,-28.1%,-20.2%,-24.1%,-9.8,-6.2%,2.2%
COc1ccc2c(c1)[C@@]13CCCC[C@H]1[C@@H](C2)N(C)CC3=O,41.5%,26.9%,-14.3%,9.65,3%,-48%
NNC(=O)CCC(N)C(=O)O (stereo not given),-20.3%,-18.4%,-35.3%,-11.8,-17.4%,-49%
CNC(=O)Oc1ccc(Br)cc1Br,29.4%,-0.95%,-2.6%,-3.55,10.9%,2.35%
Cc1ccc(NC(=O)C(=O)C2C(=O)NC(=O)NC2=O)c(C)c1,13.9%,9.75%,5.75%,11.2,15.9%,17.6%
Oc1ccc(Cl)cc1Br,-2.4%,-14.6%,-1.1%,12,-23.4%,-0.15%
Nc1nc(N)c(N)c(N)n1,3.05%,1.8%,14.6%,-3.05,-3.05%,34.2%
O=C(Oc1cc(Cl)c(S(=O)(=O)F)cc1Cl)c1ccc([N+](=O)[O-])cc1,78.2% (active),86% (active),90.2% (active),64.8,73.5% (active),89.9% (active)
CCCCCCCCCCOP(OCCCCCCCCCC)Oc1ccccc1,47.1%,-4.9%,2.1%,10.5,0.45%,7.45%
FC(F)(F)c1cccc(NC2=NCCS2)c1,-22.2%,-46.1%,0%,-5.6,17.9%,-42.8%
O=C(CC(=O)C(F)(F)F)c1ccco1.[Fe],32.6%,21.3%,0.5%,6.9,6.55%,14.7%
N/C(=N\N=C\c1ccc(O)cc1O)N[N+](=O)[O-],12.2%,-0.85%,-3.45%,-41.7,3.65%,4.1%
CCCCOP(=O)(Cc1ccccc1)Oc1ccccc1 (stereo not given),73% (active),32%,68.8%,50.4,35.3%,27.6%
O=c1ccn(C2OC(CO)C(O)C2[Se]c2ccccc2)c(=O)[nH]1 (stereo not given),4%,-9.45%,16.8%,6.05,7.2%,27.1%
Cc1ccc(C(=O)CN)cc1,10.4%,0.05%,-1.35%,4,3.45%,-9.5%

# — PubChem BioAssay (NCI)
